From PubChem BioAssay
A number with no mark means an inactive call. The source made the active and inactive calls. Cut-off read from the data, not from the text of the source, unless noted: active = inhibition above about 44%; inactive = the rest.

Legend:
[1] = target: Nuclear receptor coactivator 3 (Homo sapiens) (UniProt Q9Y6Q9); assay: SRC3 coactivator transcriptional activity inhibitors, confirmation, cell-based, luminescence, quadruplicate (AID 588792;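 active = mean inhibition over 43.08%, the solvent-only control mean plus 3 SD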;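 note: 0% = DMSO treated cells and 100% = gossypol at 36 µM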); conditions: HEK293 GAL4-SRC3 luciferase reporter, at 3.6 µM, hits give high values
[2] = tested on: transactivating tegument protein VP16 (Human herpesvirus 1), Gal4-VP16 luciferase reporter; assay: VP16 transactivation inhibitors, counter-screen for SRC3 inhibitor project, cell-based, luminescence, high throughput (AID 588794; in the data active = inhibition above about 30%); conditions: mammalian cells, VP16-driven luciferase reporter luminescence; at 3.6 µM; hits give high values
[3] = StAR promoter reporter inhibitors, counter-screen for LRH-1 inverse agonist project, cell-based, luminescence, high throughput (AID 651611; in the data active = inhibition above about 28%); conditions: StAR promoter luciferase reporter counterscreen, at 3.6 µM, hits give high values
[4] = target: Nuclear receptor subfamily 5 group A member 2 (Homo sapiens) (UniProt O00482); assay: LRH-1 (NR5A2) inverse agonists, retest, confirmation, cell-based, luminescence (AID 651613; in the data active = inhibition above about 42%;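 note: HEK293T cells co-transfected with LRH-1 and StAR promoter luciferase reporter; 0% = vehicle wells and 100% = parental cells lacking receptor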); conditions: cell-based LRH-1 luciferase reporter, inverse agonism; at 3.6 µM; hits give high values
[5] = target: Steroidogenic factor 1 (Homo sapiens) (UniProt Q13285); assay: SF1 (NR5A1) inverse agonists, counter-screen for LRH-1 inverse agonist project, cell-based, luminescence, high throughput (AID 651614); conditions: cell-based SF1 luciferase reporter, at 3.6 µM, hits give high values;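 note: cells cotransfected with StAR promoter reporter and SF1 expression vector; 0% = vehicle on cells with receptor and 100% = vehicle on cells lacking receptor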
[6] = VP16 transactivation reporter inhibitors, counter-screen for LRH-1 inverse agonist project, cell-based, luminescence, high throughput (AID 651615; in the data active = inhibition above about 33%); conditions: Gal4-VP16 luciferase reporter cells, at 3.6 µM, hits give high values

Sequence of Nuclear receptor subfamily 5 group A member 2 (Homo sapiens) (O00482 whole entry, looked up): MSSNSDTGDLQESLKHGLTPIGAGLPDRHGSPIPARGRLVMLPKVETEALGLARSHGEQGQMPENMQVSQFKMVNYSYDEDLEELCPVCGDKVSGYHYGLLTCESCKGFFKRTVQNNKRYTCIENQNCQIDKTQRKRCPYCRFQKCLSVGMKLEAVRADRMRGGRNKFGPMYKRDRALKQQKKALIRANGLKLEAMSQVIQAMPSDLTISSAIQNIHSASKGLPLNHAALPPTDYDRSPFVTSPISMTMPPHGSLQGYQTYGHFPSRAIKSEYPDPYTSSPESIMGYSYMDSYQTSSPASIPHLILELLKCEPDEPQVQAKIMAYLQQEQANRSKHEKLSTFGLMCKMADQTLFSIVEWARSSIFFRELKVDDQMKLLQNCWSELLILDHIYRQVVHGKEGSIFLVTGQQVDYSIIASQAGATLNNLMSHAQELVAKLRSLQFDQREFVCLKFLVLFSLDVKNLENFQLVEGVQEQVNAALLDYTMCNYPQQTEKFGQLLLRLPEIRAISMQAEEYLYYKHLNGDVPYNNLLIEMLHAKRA
Sequence of Steroidogenic factor 1 (Homo sapiens) (Q13285 whole entry, looked up, the tested form may be a part): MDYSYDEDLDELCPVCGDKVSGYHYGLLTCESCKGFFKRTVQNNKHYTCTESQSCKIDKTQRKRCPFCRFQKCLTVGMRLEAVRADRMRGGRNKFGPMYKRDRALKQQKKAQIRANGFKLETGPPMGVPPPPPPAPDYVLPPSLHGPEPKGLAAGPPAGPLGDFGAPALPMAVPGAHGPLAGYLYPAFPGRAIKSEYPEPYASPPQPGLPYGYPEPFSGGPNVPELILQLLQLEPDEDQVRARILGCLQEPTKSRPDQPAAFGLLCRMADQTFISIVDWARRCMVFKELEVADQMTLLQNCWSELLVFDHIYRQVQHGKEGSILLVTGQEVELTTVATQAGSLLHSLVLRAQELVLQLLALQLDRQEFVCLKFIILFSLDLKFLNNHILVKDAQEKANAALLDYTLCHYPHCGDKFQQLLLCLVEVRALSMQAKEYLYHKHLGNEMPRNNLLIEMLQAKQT
Sequence of Nuclear receptor coactivator 3 (Homo sapiens) (Q9Y6Q9 whole entry, looked up, the tested form may be a part): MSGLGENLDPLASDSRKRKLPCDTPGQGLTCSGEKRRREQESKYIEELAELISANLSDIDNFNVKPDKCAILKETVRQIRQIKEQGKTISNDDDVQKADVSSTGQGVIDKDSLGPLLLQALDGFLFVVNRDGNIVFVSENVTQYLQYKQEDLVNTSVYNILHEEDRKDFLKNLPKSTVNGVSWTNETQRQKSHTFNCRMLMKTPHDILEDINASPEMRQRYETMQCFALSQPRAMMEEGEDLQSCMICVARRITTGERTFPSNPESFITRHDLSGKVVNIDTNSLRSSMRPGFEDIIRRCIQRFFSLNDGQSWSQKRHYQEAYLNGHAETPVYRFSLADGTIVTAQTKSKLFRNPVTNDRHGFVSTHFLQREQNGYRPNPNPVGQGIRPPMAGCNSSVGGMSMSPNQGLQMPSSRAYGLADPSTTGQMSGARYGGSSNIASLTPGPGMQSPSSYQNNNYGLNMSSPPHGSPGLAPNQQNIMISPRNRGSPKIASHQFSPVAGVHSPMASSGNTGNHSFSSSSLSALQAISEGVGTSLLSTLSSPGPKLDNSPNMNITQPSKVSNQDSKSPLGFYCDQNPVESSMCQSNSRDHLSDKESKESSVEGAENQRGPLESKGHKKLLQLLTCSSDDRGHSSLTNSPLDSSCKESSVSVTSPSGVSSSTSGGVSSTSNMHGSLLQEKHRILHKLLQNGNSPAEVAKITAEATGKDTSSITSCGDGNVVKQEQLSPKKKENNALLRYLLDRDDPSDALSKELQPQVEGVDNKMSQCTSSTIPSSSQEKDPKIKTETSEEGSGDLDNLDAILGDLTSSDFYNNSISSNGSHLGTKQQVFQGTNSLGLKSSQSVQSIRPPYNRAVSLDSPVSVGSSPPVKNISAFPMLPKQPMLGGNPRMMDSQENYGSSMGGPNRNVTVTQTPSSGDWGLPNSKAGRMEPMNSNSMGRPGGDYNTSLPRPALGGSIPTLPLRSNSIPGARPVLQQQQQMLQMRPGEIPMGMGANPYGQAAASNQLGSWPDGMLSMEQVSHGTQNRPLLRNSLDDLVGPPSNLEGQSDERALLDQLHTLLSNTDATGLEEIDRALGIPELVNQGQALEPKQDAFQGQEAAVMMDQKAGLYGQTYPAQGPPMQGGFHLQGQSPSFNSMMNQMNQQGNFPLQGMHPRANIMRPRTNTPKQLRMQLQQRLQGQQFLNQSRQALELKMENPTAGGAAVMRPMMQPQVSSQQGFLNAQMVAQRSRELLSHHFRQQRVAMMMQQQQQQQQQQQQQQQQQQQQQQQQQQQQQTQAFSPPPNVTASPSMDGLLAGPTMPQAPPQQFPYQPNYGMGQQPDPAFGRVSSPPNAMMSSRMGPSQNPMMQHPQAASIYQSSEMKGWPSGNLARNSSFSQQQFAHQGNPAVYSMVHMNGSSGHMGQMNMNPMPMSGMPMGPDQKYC

CCOc1ccc(OCc2ccc(C(=O)NN=Cc3ccc[nH]3)cc2)cc1
inhibition [1]: 38.9%
inhibition [2]: 78.4% (active)
inhibition [3]: 76.2% (active)
inhibition [4]: 104% (active)
inhibition [5]: 90.6% (active)
inhibition [6]: 87.1% (active)

CCOc1ccc(-n2c(-c3ccc(Br)cc3)c[n+]3c2CCCCC3)cc1
inhibition [1]: 26.1%
inhibition [2]: 24.1%
inhibition [3]: 22.8%
inhibition [4]: 104% (active)
inhibition [5]: 60.1% (active)
inhibition [6]: 67.5% (active)

CCOc1ccc(-c2c[n+]3c(n2-c2ccccc2)CCCCC3)cc1
inhibition [1]: 28.4%
inhibition [2]: 43.8% (active)
inhibition [3]: 22.6%
inhibition [4]: 94.5% (active)
inhibition [5]: 69.1% (active)
inhibition [6]: 66.9% (active)

COc1cc(C)c(Br)cc1S(=O)(=O)NCc1ccncc1
inhibition [1]: 9.21%
inhibition [2]: 30.9% (active)
inhibition [3]: 14.3%
inhibition [4]: 49% (active)
inhibition [5]: 38.5%
inhibition [6]: 38% (active)

NC(=O)c1ccc(N2CCN(S(=O)(=O)c3cccs3)CC2)c([N+](=O)[O-])c1
inhibition [1]: -7.6%
inhibition [2]: 34.7% (active)
inhibition [3]: 21%
inhibition [4]: 64.7% (active)
inhibition [5]: 63.9% (active)
inhibition [6]: 46.1% (active)

COc1cccc(CNc2nc3cc(-c4cnn(Cc5ccccc5)c4)sc3c(=O)n2C)c1
inhibition [1]: 6.76%
inhibition [2]: 30.1% (active)
inhibition [3]: 32.4% (active)
inhibition [4]: 47.3% (active)
inhibition [5]: 52% (active)
inhibition [6]: 46.9% (active)

C[n+]1c2n(c3ccccc31)N=C(c1cc(C(C)(C)C)c(O)c(C(C)(C)C)c1)CS2
inhibition [1]: 81.1% (active)
inhibition [2]: 84.6% (active)
inhibition [3]: 81.7% (active)
inhibition [4]: 106% (active)
inhibition [5]: 95% (active)
inhibition [6]: 90% (active)

COC(=O)c1ccc(COC(=O)c2[nH]c(C)c(C(C)=O)c2C)o1
inhibition [1]: 19.6%
inhibition [2]: 15.9%
inhibition [3]: 12.8%
inhibition [4]: 54.4% (active)
inhibition [5]: 38.7%
inhibition [6]: 41% (active)

c1ccc(CNc2nc(-c3ccccn3)nc3ccccc23)cc1
inhibition [1]: 21.8%
inhibition [2]: 29.9% (active)
inhibition [3]: 68.7% (active)
inhibition [4]: 76.8% (active)
inhibition [5]: 84.3% (active)
inhibition [6]: 66.5% (active)

COc1ccc(NC(=O)c2cc(-c3cc(Cl)ccc3C)n[nH]2)cc1OC
inhibition [1]: 20.2%
inhibition [2]: 50.6% (active)
inhibition [3]: 30.7% (active)
inhibition [4]: 57% (active)
inhibition [5]: 61.1% (active)
inhibition [6]: 64.4% (active)

O=C(Nc1ccc(F)cc1)Nc1cc(OCC(F)(F)F)cc(OCC(F)(F)F)c1
inhibition [1]: 17%
inhibition [2]: 29.6% (active)
inhibition [3]: 53.8% (active)
inhibition [4]: 98.5% (active)
inhibition [5]: 75.6% (active)
inhibition [6]: 78% (active)

c1ccc(C[n+]2cccc3c4ccccc4ccc32)cc1
inhibition [1]: 32.6%
inhibition [2]: 54.8% (active)
inhibition [3]: 41.7% (active)
inhibition [4]: 83.4% (active)
inhibition [5]: 74.3% (active)
inhibition [6]: 70.4% (active)
